About 83,000 compounds went through this panel and 20% of them were active in at least one assay; those are over-represented in the sample as a whole.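 The test compound was applied at a single concentration to cells in 96-well plates for 48 hours, and percent growth was recorded.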 Activity calls are given as the source filed them.
system: COLO 205 colon; test: NCI-60 one-dose screen, 48 h (100 = growth as untreated, 0 = no growth, -100 = all killed); settings: 10 µM
Protocol: Cells are grown in 96 well plates and exposed to the test compound for 48 hours. Compounds are tested at a single concentration, which is 10^-5 M for most compounds. The reported endpoint is percent growth (GI% or GIPRCNT), where numbers from 0 - 100% represent growth inhibition, and numbers from -100% - 0 represent cell death. For example, a value of 40 represents 60% growth inhibition. A value of 0 means no net growth occurred over the course of the experiment. A value of -40 indicates 40% of cells at the beginning of the experiment died by the end of the experiment. A value of -100 means all cells are dead at the end of the experiment.
NCI-60 Human Tumor Cell Lines Screen was performed using the standard one-dose NCI protocol, which is described in more detail at https://dtp.cancer.gov/discovery_development/nci-60/default.htm.
Compounds with GIPRCNT values below 10 were considered active. Activity score was based on GIPRCNT using the following formula: […]
Score is 0 for GIPRCNT values of 100 or above, 50 for GIPRCNT values of 0, and 100 for GIPRCNT values of -100.

SMILES | growth
COc1ccc(S(=O)(=O)Nc2cc(/C=C\c3cc(OC)c(OC)c(OC)c3)ccc2OC)cc1 | -59.2% (active)
C[C@H](NC(=O)[C@@H]1CSSC[C@@H](NC(=O)Cc2nc3ccccc3cc2O)C(=O)NCC(=O)N1C)c1ccccc1 | 89.7% (inactive)
COc1ccc(-c2csc(-c3cc(Cl)cc(Cl)c3Cl)n2)cc1 | 91.6% (inactive)
[O-]c1c[n+](-c2ccc(Cl)cc2)no1 | 103% (inactive)
COCCOC(=O)NC(=O)Nc1ccc(/C(=N/O)c2ccc(Cl)cc2)cc1 | -42.6% (active)
CCOC(=O)[C@@H]1[C@H](c2ccccc2)[C@H]([N+](=O)[O-])[C@H](c2cn(-c3ccccc3)nc2C)N1Cc1ccccc1 | 64.7% (inactive)
O=C(O)CCCCSCCCCC(=O)O | 113% (inactive)
CCN(CC)CCOC(=O)c1ccc(NC(=O)Nc2cccc(Cl)c2)cc1 | 105% (inactive)
COc1ccc(C2CC(c3ccc(-c4ccccc4)cc3)=NN2c2ccc(S(N)(=O)=O)cc2)cc1 (stereo not given) | 83.8% (inactive)
CCCc1c(C)nc2scc(-c3ccc(Cl)cc3)n2c1=O | 103% (inactive)
CC(=O)/C(=C\c1ccc(Cl)cc1)c1ccccc1 | -40.5% (active)
CCN(CC)CCOC(=O)c1ccc(N=Nc2ccc(O)c(OC)c2)cc1 | 107% (inactive)
NC1CCC(Nc2nc(NCc3ccc(-c4ccco4)nc3)c3ncn(C4CCCC4)c3n2)CC1 (stereo not given) | -62.7% (active)
CCOc1ccc2c(c1)CC[C@@H]1[C@@H]2CC[C@]2(C)[C@@H](O)[C@@H](O)C[C@@H]12 | 112% (inactive)
COc1cccc(C2(C)Nc3ccccc3-c3nc4ccccc4n32)c1 (stereo not given) | 109% (inactive)
Cc1cc(Cl)ccc1Nc1nc(C(F)(F)F)ccc1C(=O)N/N=C/c1ccccc1Cl | 4.36% (active)
CCCCC(=O)N(c1ccc(Nc2c3ccccc3nc3cc([N+](=O)[O-])ccc23)cc1)S(C)(=O)=O | 88.1% (inactive)
CC(C)c1[nH]nc2c(NCc3ccc(-c4ccccn4)cc3)nc(SCCN)nc12 | -48.2% (active)
C=CCOc1ccc2c(c1)CC=C1[C@@H]2CC[C@]2(C)C(=O)/C(=N/O)C[C@@H]12 | 91.3% (inactive)
Cc1cc(C)c2c(Nc3ncnc4c3sc3nc(C)cc(C)c34)n[nH]c2n1 | 109% (inactive)

SMILES | growth
O=C(O)CCCN1C(=O)NC2(C1=O)c1ccccc1-c1ccccc12 | 108% (inactive)
Cc1cn(C(=O)/C(Cl)=C(/Cl)C(=O)O)c2ccccc12 | 91.7% (inactive)
CCCOCC(O)CNCCN (stereo not given) | 110% (inactive)
O=C(N/N=C/c1ccccc1O)c1ccccc1 | 19.3% (inactive)
Cc1cc(Nc2cccc(F)c2)nc(NCc2ccccc2)n1 | 8.24% (active)
COc1ccc(COC(=O)CC(C)C)cc1 | 109% (inactive)
CCOC(=O)Cn1nnc(-c2ccc(OCc3ccccc3F)cc2)n1 | 103% (inactive)
CCCCCCCCCCN=C(c1ccc(N(C)C)cc1)c1ccc(N(C)C)cc1 | 6.54% (active)
C=CCc1cc(Nc2c3ccc(Cl)cc3nc3ccc(OC)cc23)cc(CN(CC)CC)c1O | -83.9% (active)
CCN1CCN(c2nc(NNC(=O)c3cccc(OC)c3)nc(N3CCN(C(c4ccccc4)c4ccccc4)CC3)n2)CC1 | -31.6% (active)
COc1cc(Cn2c(-c3ccccc3)cc3c2-c2oncc2CC3)cc(OC)c1 | -29.6% (active)
CN(C)c1ccc2c(c1)OC(N)=C(C#N)C2c1ccc2c(c1)CCO2 (stereo not given) | -26% (active)
CNCCCNCCCN1C(=O)c2ccc3c4c(ccc(c24)C1=O)C(=O)N(CCCNCc1ccccc1OC)C3=O | -72.8% (active)
O=C(O)c1ccccc1C(=O)c1cccc2c(F)cccc12 | 102% (inactive)
CC(=O)Nc1nc(C)c(C(=O)N/N=C/c2cccn2C)s1 | 125% (inactive)
Cc1ccc(C(=O)O)c(N)c1C | 117% (inactive)
Fc1ccc2[nH]c3c(NCCCN4CCOCC4)ncnc3c2c1 | 53.4% (inactive)
COc1cc2c3c(cccc3c1)C(=O)N(CCN1CCCC1)C2=O | 4.92% (active)
COc1ccccc1S(=O)(=O)Nc1ccc2c(c1)CN(C)C(=O)N2 | 38.4% (inactive)
Nc1cc(O)cc(O)c1 | 102% (inactive)

— PubChem BioAssay (NCI)
